The values below come from PubChem BioAssay (NCATS).

Inconclusive results are not listed. Active and inactive are the calls of the source. Unless noted, calls come from the whole dose curve; as a rule, active = well fitted curve in the direction sought with a large enough effect; inconclusive = small, poorly fitted or top-dose-only effect, or another doubt; inactive = no such curve, though single readings can be large; an effect the other way counts as inactive or inconclusive.

Test [1] in a line: qHTS assay for measurement of the activity of small molecule inhibitors on Zika virus induced Caspase-3 activity in human iPSC derived neural progenitor cells (hNPCs) (AID 1224857). Note: % of control where 0% means no effect; nearly all actives have a fitted effect of over 65% in size. The procedure, abridged: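 In medium with heparin 2 ug/ml and cyclopamine 2 uM, hNPCs (350 cells/well) received compound for one hour and then Zika virus at 2 FFU/cell; caspase activity was measured by Caspase-Glo 3/7 luminescence 6 h post-infection.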

A short description of test [2]: qHTS assay for measurement of the activity of small molecule inhibitors on Zika virus induced Caspase-3 activity in human astrocytoma cells (AID 1224859).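 Note: plate controls were ZIKV-infected untreated cells for no effect and uninfected cells for full effect.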 The method, boiled down:
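A cell-based luminescent caspase-3/7 assay used SNB-19 cells infected with ZIKV (2 FFU/cell) for 6 h following 1 h compound pretreatment.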
Background: In qHTS, concentration-response curves come from the screen itself.

A short description of test [3]: qHTS assay to identify small molecule inhibitors of chordoma cells - UCH-1 (AID 1259355). Note: % is set by controls: 0 for no effect and ±100 for the full control effect; nearly all actives have a fitted effect of over 55% in size. The procedure, abridged: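 800 cells/well, overnight attach; compounds pinned at 15 concs, then auranofin/camptothecin/doxorubicin/rubitecan/topotecan combo added; 48hr 37 C, 5% CO2; CellTiter-Glo, 30min RT, luminescence.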
The nature of test [4]: qHTS assay to identify small molecule inhibitors of chordoma cells - UCH-2 (AID 1259356). Note: % is set by controls: 0 for no effect and ±100 for the full control effect.
The nature of test [5]: P-glycoprotein substrates identified in KB-8-5-11 adenocarcinoma cell line, qHTS therapeutic library screen (AID 1346987). Note: % is set by controls: 0 for no effect and ±100 for the full control effect; nearly all actives have a fitted effect of over 65% in size. The following applies: outcome: dose series up to 44.5 µM. The procedure, abridged:
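Human cervical adenocarcinoma KB-8-5-11 cells, selected in colchicine to over-express P-gp and assayed without it, were exposed for 72 h to titrated compounds. An ATP-based luminescent viability signal gave AC50.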

Test [6] is described as follows: qHTS profiling of the MIPE4 collection as inhibitors of Plasmodium falciparum (3D7) proliferation (AID 743344; call rule not given here;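 note: scaled between DMSO vehicle wells and 0.29 µM artemisinin as full inhibition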). The following applies: P. falciparum 3D7 in erythrocytes, SYBR Green DNA fluorescence, 72 h; at 9.64 µM (top of the series) unless noted. The method, boiled down:
(§1)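 Parasite DNA was quantified by SYBR Green I fluorescence (ex 485, em 535 nm) after overnight lysis in saponin/Triton buffer at room temperature. Cultures at 0.3% parasitemia and 2.5% hematocrit were first exposed to compound for 72 h at 37 C; signals were normalised to artemisinin (0.29 uM) and vehicle wells.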

The nature of test [7]: qHTS profiling of the MIPE4 collection as inhibitors of Plasmodium falciparum (DD2) proliferation (AID 743345; call rule not given here). The following applies: P. falciparum Dd2 in erythrocytes, SYBR Green DNA, 72 h; at 9.64 µM (top of the series) unless noted. An excerpt: Plasmodium falciparum is a virulent malarial parasite that kills 1-2 million people worldwide each year. Transmitted by mosquitoes, the sporozoite form of the parasite enters the blood stream to infect hepatocytes, where they become merozoites that infect red blood cells (erythrocytes). Within erythrocytes, merozoites begin a […] cycle of growth and division, after which the parasite is released to infect new red blood cells. Gametocytes, which form within erythrocytes as well, circulate in the bloodstream and are ingested by the mosquito, thereby completing the life cycle. To profile malarial isolates for differential chemical responses and to identify inhibitors of malarial growth, an assay that measures P. falciparum growth and replication within erythrocytes was employed. This assay uses a DNA binding fluorescent dye (SYBR Green) to detect parasite DNA following cell lysis. Because mature erythrocytes lack DNA, only Plasmodium-derived DNA is detected.
The SYBR Green viability assay was adapted from a method described previously (Plouffe et al., 2008). For screening 3 ul culture medium was dispensed into 1536 well black clear bottom plates (Aurora Biotechnologies) using a Multidrop Combi (Thermo Fisher Scientific Inc.), 23 nL compounds in DMSO were added by a pin tool (Kalypsys), and 5 ul of erythrocytes infected with P. falciparum (0.3% parasitemia, 2.5% hematocrit final concentration) were added. The plates were incubated at 37 C in a humidified incubator in 5% CO2 for 72 h, and 2 ul lysis buffer (20 mM Tris HCl, 10 mM EDTA, 0.16% saponin, 1.6% triton X, 10X SYBR Green I supplied as 10,000X […] by Invitrogen) was added to each well. […] The following morning, fluorescence intensity at 485(14) nm excitation and 535(25) nm emission wavelengths was measured on an EnVision (Perkin Elmer) plate reader. Plate reads were normalized relative to the control inhibitor (0.29 uM artemisinin) and vehicle (DMSO) wells present on each plate and then corrected by an algorithm using vehicle-only control plates at the beginning and end of the compound plate stack.

Test [8] can be described thus: qHTS profiling of the MIPE4 collection as inhibitors of Plasmodium falciparum (DD2) proliferation (Rep 2) (AID 743346; call rule not given here). The following applies: P. falciparum Dd2 in erythrocytes, SYBR Green DNA, 72 h; at 9.64 µM (top of the series) unless noted. The method, boiled down: as §1
A short description of test [9]: qHTS profiling of the MIPE4 collection as inhibitors of Plasmodium falciparum (HB3) proliferation (AID 743347; call rule not given here;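 note: plate controls were DMSO vehicle wells for no effect and artemisinin wells for full effect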). The following applies: P. falciparum HB3 in erythrocytes, SYBR Green DNA, 72 h; at 9.64 µM (top of the series) unless noted. The method, boiled down:
as §1

For the compound `OC[C@@H](O)[C@@H](O)[C@H](O)[C@H](O)CO`, the result in [1], in test [2], in [3], in test [4] and in test [5] was inactive.

On to `CN/C(=C\[N+](=O)[O-])NCCSCc1csc(CN(C)C)n1`, for which the result in test [1], in test [2], in test [3], in test [4] and in [5] was inactive.

Regarding `O=C(O)CCC(=O)O`, the compound was classed as inactive in [1], in [2], in test [3], in test [4] and in test [5].

As to `NCC1CCC(C(=O)Oc2ccc(CCC(=O)O)cc2)CC1` (configuration not stated), the outcome in [1], in test [2], in [3], in test [4] and in test [5] was inactive.

For `CCOC(=O)OC(C)OC(=O)[C@@H]1N2C(=O)[C@@H](NC(=O)[C@H](N)c3ccccc3)[C@H]2SC1(C)C` (some centres not stated), the call in test [1], in test [2], in test [3], in test [4] and in test [5] was inactive.

Take `NC(N)=NS(=O)(=O)c1ccc(N)cc1`: the outcome in test [1], in test [2], in test [3], in test [4] and in test [5] was inactive.

`CC1(C)[C@@H](OC(=O)CCC(=O)O)CC[C@]2(C)[C@H]3C(=O)C=C4[C@@H]5C[C@@](C)(C(=O)O)CC[C@]5(C)CC[C@@]4(C)[C@]3(C)CC[C@@H]12`: the compound was classed as inactive in test [1], in test [2], in [3], in test [4] and in [5].

`CCCCC1(COC(=O)CCC(=O)O)C(=O)N(c2ccccc2)N(c2ccccc2)C1=O`: the result in test [1], in [2], in [3], in [4] and in [5] was inactive.

Regarding `CCc1nnc(NS(=O)(=O)c2ccc(N)cc2)s1`, the compound was classed as inactive in [1], in test [2], in test [3], in test [4] and in test [5].

For the compound `CCS(=O)(=O)CCn1c([N+](=O)[O-])cnc1C`, the outcome in test [1], in test [2], in test [3], in [4] and in test [5] was inactive.

Consider `O=C(O)Cn1c(C(=O)Nc2nc(-c3ccccc3Cl)cs2)cc2ccccc21`, for which the compound was called inactive in test [1], in [2], in [3], in test [4] and in test [5].

Consider `O=C(OOC(=O)c1ccccc1)c1ccccc1`, for which the outcome in test [1], in test [2], in test [3], in [4] and in test [5] was inactive.

For the compound `OCc1ccc(Cl)cc1Cl`, the outcome in test [1], in test [2], in [3], in test [4] and in test [5] was inactive.

Turning to `O=C(O)c1ccccc1C(=O)Nc1ccc(S(=O)(=O)Nc2nccs2)cc1`, the call in [1], in test [2], in test [3], in [4] and in [5] was inactive.

Consider `CC[N+](C)(CC)CCOC(=O)C1c2ccccc2Oc2ccccc21`, for which the compound was called inactive in test [1], in [2], in test [3], in test [4] and in test [5].

With `FC(F)(F)C(Cl)Br` (configuration not stated), the call in test [1], in [2], in test [3], in test [4] and in test [5] was inactive.

Regarding `CC(=O)Nc1ccc(OCCOCCOc2ccc(NC(C)=O)cc2)cc1`, the compound was classed as inactive in test [1], in test [2], in test [3], in test [4] and in [5].

Turning to `CCc1cccc(CC)c1NC(=O)CN(CC(=O)O)CC(=O)O`, the compound was classed as inactive in test [1], in test [2], in test [3], in test [4] and in test [5].

With `Cc1ncc(CO)c(CN)c1O`, the compound was classed as inactive in test [1], in test [2], in test [3], in [4] and in test [5].

As for `Cc1cccc(C(=O)O)c1O`, the result in test [1], in test [2], in test [3], in test [4] and in test [5] was inactive.

As to `O=C1C(c2[nH]c3ccccc3c2O)=Nc2ccccc21`, the result in [1], in test [2], in test [3], in [4] and in [5] was inactive.

As for `Nc1c2c(nc3c1CCC3)CCCC2`, the result in test [1], in test [2], in test [3], in test [4] and in test [5] was inactive.

For `COc1ccc(NS(=O)(=O)c2ccc(N)cc2)nn1`, in test [6], the parasite growth, % of DMSO control was 103%. The parasite growth remaining, % of DMSO control (lower = more inhibition) in test [7] was 101%. For the same compound, the parasite growth, % of control (lower = inhibition) in test [8] came out at 141%. In [9], the growth, % of control stood at 62.1%.

In turn, `Nc1ccc(S(=O)(=O)c2ccc(N)cc2)cc1` showed a parasite growth, % of DMSO control in [6] of 91.3%. The parasite growth remaining, % of DMSO control (lower = more inhibition) in test [7] was 103%. In addition, the parasite growth, % of control (lower = inhibition) in [8] is 101%. This compound registered a growth, % of control in [9] of 100%.

The compound `CCCCCCCCCCOc1cc2c(=O)c(C(=O)OCC)c[nH]c2cc1OCC` yielded a parasite growth, % of DMSO control in test [6] of 7.74% [at 28.5 µM]. Moreover, the parasite growth remaining, % of DMSO control (lower = more inhibition) in test [7] worked out at 7.98% [at 28.5 µM]. Further, the parasite growth, % of control (lower = inhibition) in [8] was 14.5% [at 28.5 µM]. In addition, in [9], the growth, % of control turned out to be 3.33% [at 28.5 µM].
